Assay results published in PubChem BioAssay (NCATS).
Inconclusive results are not listed. Where a call stands in place of a potency, no number is given. Calls of active or inactive are those of the source. Unless noted, the call rests on the fitted dose curve; in most records, active means well fitted curve in the direction sought with a large enough effect; inconclusive means small, poorly fitted or top-dose-only effect, or another doubt; inactive means no such curve, though single readings can be large; an effect the other way counts as inactive or inconclusive.

Experiments:
[1] = A High-Content qHTS Against Drug Library for the Identification of Small Molecules that Inhibit DYT1 Early Onset Primary Dystonia-Associated Cell Pathology (AID 1645839; calls by dose curve; further: series mostly up to about 46 µM)
Procedure, shortened: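 Flp-In T-REx 293 cells with tetracycline-inducible EGFP-delE hTOR1A (WT EGFP-hTOR1A as reference), 800 cells/well; compound added with tetracycline, 48 h at 37 C. Fixed, permeabilized cells imaged; %pathology (punctate TorsinA) primary, cell count counterscreen.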

[2] = target: Cytochrome P450 2D6 (Homo sapiens) (UniProt P10635); test: Cytochrome P450 family 2 subfamily D member 6 (CYP2D6) small molecule antagonists: luciferase biochemical (cell-free) qHTS assay (AID 1645840; active means well fitted curve in the direction sought with a large enough effect in the repeat runs; an effect the other way counts as inactive or inconclusive; further: nearly all actives have a fitted effect of over 55% in size; further: potency means the concentration at half of the fitted maximal effect)
Procedure, shortened: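 P450-Glo luminescent screen: recombinant CYP2D6 enzyme–proluciferin substrate mix preincubated with compound 10 min at room temperature, then NADPH regeneration added for 1 h at room temperature. Detection reagent added for 20 min; luciferin light read as relative luminescence units.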

[3] = target: Cytochrome P450 2C9 (Homo sapiens) (UniProt P11712); test: Cytochrome P450 family 2 subfamily C member 9 (CYP2C9) small molecule antagonists: luciferase biochemical (cell-free) qHTS assay (AID 1645842; active means well fitted curve in the direction sought with a large enough effect in the repeat runs; an effect the other way counts as inactive or inconclusive; further: nearly all actives have a fitted effect of over 55% in size; further: potency means the concentration at half of the fitted maximal effect)
Procedure, shortened: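 Luminescence, after 20 min with luciferin detection reagent, reflected CYP2C9 turnover during a 1 h NADPH-driven reaction at 37C. Enzyme-substrate mix contained 0.4% bovine serum albumin and was preincubated with compound 10 min at room temperature.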

[4] = Primary qHTS for inhibitors of nuclear receptor binding SET domain protein 2 (NSD2) in an isogenic RCH-ACV NSD2 p.E1099K mutant (9B) (AID 1645876); further: nearly all actives have a fitted effect of over 70% in size
[5] = Primary qHTS for inhibitors of nuclear receptor binding SET domain protein 2 (NSD2) in an RCH-ACV wild type WT cells (2C) (AID 1645877); further: nearly all actives have a fitted effect of over 70% in size

Cytochrome P450 2C9 (Homo sapiens), sequence (P11712 whole entry, looked up): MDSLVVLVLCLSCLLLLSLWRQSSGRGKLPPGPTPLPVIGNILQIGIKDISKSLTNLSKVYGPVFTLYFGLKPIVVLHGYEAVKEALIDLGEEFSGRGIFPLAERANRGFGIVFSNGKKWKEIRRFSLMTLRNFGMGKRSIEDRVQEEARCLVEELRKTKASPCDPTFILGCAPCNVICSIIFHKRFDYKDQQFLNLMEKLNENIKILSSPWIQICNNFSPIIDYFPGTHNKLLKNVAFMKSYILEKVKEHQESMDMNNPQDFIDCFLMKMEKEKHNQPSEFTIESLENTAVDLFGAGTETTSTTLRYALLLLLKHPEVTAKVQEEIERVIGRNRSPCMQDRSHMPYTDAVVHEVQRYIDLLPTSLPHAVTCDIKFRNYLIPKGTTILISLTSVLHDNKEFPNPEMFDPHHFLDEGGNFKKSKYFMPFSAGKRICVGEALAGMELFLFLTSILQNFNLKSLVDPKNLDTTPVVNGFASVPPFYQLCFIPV
Cytochrome P450 2D6 (Homo sapiens), sequence (P10635 whole entry, looked up): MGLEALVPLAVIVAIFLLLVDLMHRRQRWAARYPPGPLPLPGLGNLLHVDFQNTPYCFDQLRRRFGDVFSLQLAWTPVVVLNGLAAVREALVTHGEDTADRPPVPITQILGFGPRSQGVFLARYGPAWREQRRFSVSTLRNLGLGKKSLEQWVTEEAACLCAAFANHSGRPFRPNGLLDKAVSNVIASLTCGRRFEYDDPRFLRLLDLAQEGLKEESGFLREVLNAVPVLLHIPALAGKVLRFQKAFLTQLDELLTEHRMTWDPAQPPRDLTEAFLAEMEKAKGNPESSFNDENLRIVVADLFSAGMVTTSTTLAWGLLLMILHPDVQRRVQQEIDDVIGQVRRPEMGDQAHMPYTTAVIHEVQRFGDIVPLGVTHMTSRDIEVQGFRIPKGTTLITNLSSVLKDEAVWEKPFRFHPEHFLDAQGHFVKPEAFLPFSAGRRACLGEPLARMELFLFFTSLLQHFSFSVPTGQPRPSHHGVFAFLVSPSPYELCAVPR

Row | Structure (SMILES) | Potency [1] | Potency [2] | Potency [3] | Potency [4] | Potency [5]
1 | Cc1cccc(C(=O)O)c1O | inactive | inactive | inactive | inactive | inactive
2 | CC(CN(C)C)C(C)(O)Cc1ccc(Cl)cc1 (stereo not given) | inactive | 12.3 µM (active) | inactive | inactive | inactive
3 | C=CCSCC1Nc2cc(Cl)c(S(N)(=O)=O)cc2S(=O)(=O)N1 (stereo not given) | inactive | inactive | 8.49 µM (active) | inactive | inactive
4 | C=CCNC(N)=S | inactive | inactive | inactive | inactive | inactive
5 | CN(C(=O)c1c(O)c2ccccc2n(C)c1=O)c1ccccc1 | inactive | inactive | inactive | inactive | inactive
6 | CC(=O)Nc1cccc(O)c1 | inactive | inactive | inactive | inactive | inactive
7 | CCCCCC(N)=O | inactive | inactive | inactive | inactive | inactive
8 | CN1CCN(C(=O)C2CCCCC2)CC1 | inactive | inactive | inactive | inactive | inactive
9 | CCOC(N)=O | inactive | inactive | inactive | inactive | inactive
10 | Nc1ncnc2c1ncn2[C@@H]1O[C@H](COP(=O)(O)O)[C@@H](O)[C@H]1O | inactive | inactive | inactive | inactive | inactive
11 | CCN(CC)C(=O)c1cccc(C)c1 | inactive | inactive | inactive | inactive | inactive
12 | CC(CSC(=O)c1ccccc1)C(=O)N1C[C@@H](Sc2ccccc2)C[C@H]1C(=O)O (stereo not given in full) | inactive | inactive | inactive | inactive | inactive
13 | C[C@H]1COc2c(C3(N)CC3)c(F)cc3c(=O)c(C(=O)O)cn1c23 | inactive | inactive | inactive | inactive | inactive
